According to publication PMC7819943, “Rice protein-binding microarrays: a tool to detect cis-acting elements near promoter regions in rice”:
In all, about 68,000 sequences were measured (“fluorescence intensity (a.u.)”: median about 9,100, highest 2% from about 16,000 on). What follows is part of a selection rich in the highest values, with near analogues and random picks from the rest.

molecular target: OsWRKY34 (Oryza sativa, UniProt Q0JBA9 1-250); assay: protein-binding microarray (RPBM); PBS, 2% BSA, 51.3 ng/ul salmon testes DNA, 50 uM zinc acetate, 200 nM TF, 25 C, 1 h; high values mean tight binding; settings: protein: recombinant; tags: N-terminal polyhistidine and DsRed monomer fusion (pET32a); label: CyDye5-dUTP incorporated in the synthesized complementary strand; 3' TTTTT single-stranded linker to array surface; dsDNA, one strand shown
Sequence (Q0JBA9 entry or part of it): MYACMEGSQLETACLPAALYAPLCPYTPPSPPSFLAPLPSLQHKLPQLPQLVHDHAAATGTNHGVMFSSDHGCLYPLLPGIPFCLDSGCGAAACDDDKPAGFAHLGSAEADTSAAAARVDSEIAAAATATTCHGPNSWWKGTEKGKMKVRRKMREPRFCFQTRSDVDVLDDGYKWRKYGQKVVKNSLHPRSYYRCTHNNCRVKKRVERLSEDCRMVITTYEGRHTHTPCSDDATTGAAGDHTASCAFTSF
Outline: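 For the binding signal, per-feature fluorescence intensity was read in arbitrary units on an Axon 4000B scanner. Before scanning, a 2% BSA-blocked custom Agilent array made double-stranded with Cy5-dUTP was washed after 1 h at 25 °C with 200 nM protein and 50 µM zinc acetate. The proteins were Ni–NTA-purified transcription factors with N-terminal polyhistidine and DsRed fusions, expressed in E. coli BL21-CodonPlus.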

Q: For “GTGGTGGAGGAGGAGGAGGAGGATGAGGAGGAAGCGGCTGCGGAGTCACCTAGTGCAG”, which binding signal is on record?
A: 8570 fluorescence intensity (a.u.)

Q: Which binding signal does the source give for “CTATAATTATTTGTCGACTAAATCTGCCTTTCATCTTTCTCGGAGTCACCTAGTGCAG” here?
A: 8160 fluorescence intensity (a.u.)

Q: How did the binding signal turn out when “CGCAGAACACGTTTCCCAAATCTTGTACTACTACGTACTACGGAGTCACCTAGTGCAG” was run?
A: 9170 fluorescence intensity (a.u.)

Q: How did the binding signal turn out when “TACTATTTTTTTCTATAACTATTTATGTCACATGTAAATACGGAGTCACCTAGTGCAG” was run?
A: 8300 fluorescence intensity (a.u.)

Q: With “GGTGGGTGTGTGCTTGTTTCGGCGTGTGATTTGGGCGGAGCGGAGTCACCTAGTGCAG” as the sequence, how does the binding signal read?
A: 16500 fluorescence intensity (a.u.)

Q: How did the binding signal turn out when “TTTAAATAAAACGAATGGTCAAACGTTGATAAAAAGTCAACGGAGTCACCTAGTGCAG” was run?
A: 13300 fluorescence intensity (a.u.)

Q: “AGGCGAGCGAGGCGGGTGGGCGGGGAGCGAACCAACGACGCGGAGTCACCTAGTGCAG” was tested. Which binding signal did it give?
A: 8840 fluorescence intensity (a.u.)

Q: For “TTTCTTGGCTGGTTTGGTTGTGGATTGGATTGGATTGGGTCGGAGTCACCTAGTGCAG”, which binding signal is on record?
A: 16100 fluorescence intensity (a.u.)

Q: With “CGACGTACCGTAGCCGATTTCTGTTGCTATTATCATGTTCCGGAGTCACCTAGTGCAG” as the sequence, how does the binding signal read?
A: 9450 fluorescence intensity (a.u.)

Q: Which binding signal does the source give for “AGATTCGTGTAGACCCATTGTCTGGCAGCGGCGATCGTCCCGGAGTCACCTAGTGCAG” here?
A: 8040 fluorescence intensity (a.u.)

Q: Which binding signal does the source give for “GAGCTCCAAAGCTACGGTTTTTTTTTCTCTTTCTTTCTCACGGAGTCACCTAGTGCAG” here?
A: 9080 fluorescence intensity (a.u.)

Q: How did the binding signal turn out when “ACTCTCTCCGTTTCGAAATGTTTGACGCTGTTGACTTTTTCGGAGTCACCTAGTGCAG” was run?
A: 17500 fluorescence intensity (a.u.)

Q: With “TATTTTCCTACCATTTGATTTATTGTTAAATATACTTTTTCGGAGTCACCTAGTGCAG” as the sequence, how does the binding signal read?
A: 10200 fluorescence intensity (a.u.)

Q: For “CCGTTTCAAAATGTTTGACACCGTTGACTTTTTAGTACGTCGGAGTCACCTAGTGCAG”, which binding signal is on record?
A: 21100 fluorescence intensity (a.u.)

Q: “CACCGTTGACTTTTTGACCAACGTTTGACCCTTTGTTTTACGGAGTCACCTAGTGCAG” was tested. Which binding signal did it give?
A: 57700 fluorescence intensity (a.u.)

Q: “CTACTATTGCGTTGTTTTATTTTGGCCAGTTTATTTCAAACGGAGTCACCTAGTGCAG” was tested. Which binding signal did it give?
A: 13400 fluorescence intensity (a.u.)

Q: “GATCGCTCCATAAACATGCAATATATCAATTTTAACTTTTCGGAGTCACCTAGTGCAG” was tested. Which binding signal did it give?
A: 8900 fluorescence intensity (a.u.)

Q: With “AGTTTTGTTTCTTTCCTGTTCACAGTTCACCTTTGCCTTTCGGAGTCACCTAGTGCAG” as the sequence, how does the binding signal read?
A: 12400 fluorescence intensity (a.u.)

Q: How did the binding signal turn out when “ATTTGTGATGTGGATTTGGGGTGTTACTTTGATTTGGGGACGGAGTCACCTAGTGCAG” was run?
A: 12900 fluorescence intensity (a.u.)

Q: How did the binding signal turn out when “CGTGTCTTGTGTGTTTCCTGTCTCGCGAGCCTTCCACATACGGAGTCACCTAGTGCAG” was run?
A: 15000 fluorescence intensity (a.u.)

Q: For “TAATGTATGACGCCGTTGACTTTTTAACTAACGTTTGACCCGGAGTCACCTAGTGCAG”, which binding signal is on record?
A: 28700 fluorescence intensity (a.u.)

Q: With “GACTATGCGCGCTATATAAAGGATCACATTATCTCATACTCGGAGTCACCTAGTGCAG” as the sequence, how does the binding signal read?
A: 8930 fluorescence intensity (a.u.)

Q: Which binding signal does the source give for “CTGGGATTTGGTGGAGCTCCTGCGGTGGGGTGCCAGTGATCGGAGTCACCTAGTGCAG” here?
A: 12200 fluorescence intensity (a.u.)

Q: Which binding signal does the source give for “GACACTGTTGACTTTTTAGCACATATTTGACCGTTCGTCTCGGAGTCACCTAGTGCAG” here?
A: 21300 fluorescence intensity (a.u.)

Q: Which binding signal does the source give for “CTCTCGGTCGTCGGCCTCGTCCTCCGGGCCGGCATTCATCCGGAGTCACCTAGTGCAG” here?
A: 8560 fluorescence intensity (a.u.)

Q: With “GAGGAGAGAGAGAGAGAGTGGTGGTGGTGGTGGTGAGATGCGGAGTCACCTAGTGCAG” as the sequence, how does the binding signal read?
A: 8460 fluorescence intensity (a.u.)

Q: Which binding signal does the source give for “ACCATTGTCGCATGCTCACATCCCATCTTTTCCAAAGGGACGGAGTCACCTAGTGCAG” here?
A: 10300 fluorescence intensity (a.u.)

Q: With “TCTTTATTTACCTTTTTTTGAGTCGGACTTCTTTTTCTTTCGGAGTCACCTAGTGCAG” as the sequence, how does the binding signal read?
A: 8240 fluorescence intensity (a.u.)

Q: With “TCGGTTTCATACGTGGGGTCTGTTGGTGGAGGTGTTGCCACGGAGTCACCTAGTGCAG” as the sequence, how does the binding signal read?
A: 9440 fluorescence intensity (a.u.)

Q: For “GGTTGGTGGCGGTGGGCCGGTGGCGGCTCGGTGGCGGAGCCGGAGTCACCTAGTGCAG”, which binding signal is on record?
A: 10200 fluorescence intensity (a.u.)

Q: “CGACGGGAGAGGAGGAGCCGGTGGGCGGGGTGGGGCCCACCGGAGTCACCTAGTGCAG” was tested. Which binding signal did it give?
A: 11000 fluorescence intensity (a.u.)

Q: “CGGTTTGGGCTCTTTTGGCTGTTCCATGGCGACGAGGCGCCGGAGTCACCTAGTGCAG” was tested. Which binding signal did it give?
A: 8320 fluorescence intensity (a.u.)

Q: For “AATCCATTTCCCATTCGCCATTCCCCATCCTTATCTCTTACGGAGTCACCTAGTGCAG”, which binding signal is on record?
A: 8660 fluorescence intensity (a.u.)

Q: “CGGTCAAACATGTGCTAAAAAGTCAACGGTGTCAAATATTCGGAGTCACCTAGTGCAG” was tested. Which binding signal did it give?
A: 11400 fluorescence intensity (a.u.)

Q: How did the binding signal turn out when “CATGTCTATCTTTCTACTATTTATTTTTTTTTGGCAGAGACGGAGTCACCTAGTGCAG” was run?
A: 12700 fluorescence intensity (a.u.)

Q: How did the binding signal turn out when “GCAACCACTGTCTCGCTCTCCGCCGCCATCGCCGCCGCCGCGGAGTCACCTAGTGCAG” was run?
A: 10500 fluorescence intensity (a.u.)

Q: Which binding signal does the source give for “TACGCGTTATTTGTTTTTCGCAGCGTTTCCTTTTTTTTTTCGGAGTCACCTAGTGCAG” here?
A: 9540 fluorescence intensity (a.u.)

Q: With “CCTCTTGCTATGTGCTGCTCTTCCTTGTTCTTCTTGCCTACGGAGTCACCTAGTGCAG” as the sequence, how does the binding signal read?
A: 10800 fluorescence intensity (a.u.)

Q: Which binding signal does the source give for “GGGCTGTTATCTCTGATGTGTTTTCTGCCTCTCATGTCATCGGAGTCACCTAGTGCAG” here?
A: 17000 fluorescence intensity (a.u.)

Q: With “TTCGGGTTCAATTTCAGGTTCAGTCGCTTGCTTGGTGCTTCGGAGTCACCTAGTGCAG” as the sequence, how does the binding signal read?
A: 8960 fluorescence intensity (a.u.)

Q: For “GGCGTGTTGTGTTCGGGTGGGTGCTGCGCAGGCTGCTGTACGGAGTCACCTAGTGCAG”, which binding signal is on record?
A: 17300 fluorescence intensity (a.u.)

Q: Which binding signal does the source give for “AGACATTCTCCATTTTCTTTCTTCTCTTCACTCACACTCACGGAGTCACCTAGTGCAG” here?
A: 8800 fluorescence intensity (a.u.)
